Drawing on PubChem BioAssay (Tox21), this text covers outcome and fluorescence, % of fluorescent control for 40 compounds.

The source made the active and inactive calls. The call rests on the fitted dose curve; in most records, active means well fitted curve in the direction sought with a large enough effect in the repeat runs; inconclusive means weak or mixed curves; inactive means flat fitted curve, though single readings scatter.
On the % scale 0 is the no-effect control and ±100 the full control effect.

A short description of this test: qHTS assay to test for compound auto fluorescence at 590 nm (red) in HEK293 cells (AID 720679). Particulars: red autofluorescence 540/590 nm; series mostly up to 91.3 µM. The text has this: National Center for Advancing Translational Sciences [NCATS]
NIH Chemical Genomics Center [NCGC]
U.S. Environmental Protection Agency [EPA]
National Institutes of Environmental Health Sciences [NIEHS]
National Toxicology Program [NTP]
U.S. Food and Drug Administration [FDA]
Compound auto fluorescence often interferes with screening of the compound library against various biological targets and signaling pathways. Some of these compounds may have fluorophoric properties. Such properties may interfere with the assay outputs resulting in false positives and/or negatives. To decrease such complications and ensure the compound activities are relevant in terms of biological response, the Tox21 10K compound library was screened for auto fluorescence.
From the fluorophores used as reporter signals in our screening assays, the auto fluorescence equivalencies of compounds against three fluorophores have been evaluated: Triamterene, Fluorescein and Rose Bengal sodium for blue, green and red fluorescence, respectively. The fluorescence intensities were measured using Excitation/Emission wavelengths at 405/460nm, 485/535nm and 540/590nm for blue, green and red labels, respectively. This assay includes the red fluorescence data.
Tox21 Assay Protocol Summary:
2,000 HEK293 cells in 5 uL of culture medium containing 10% dialyzed FBS per well were dispensed into black wall/clear bottom 1536-well plates using a Multidrop Combi Dispenser (Thermo Scientific). The assay plates were incubated for 4-5 hr at 37C to allow cell attachment to the well bottom, followed by the transfer of 23 nL compound or DMSO vehicle by a pintool work station (Kalypsys, San Diego, CA). After the assay plates were incubated overnight at 37C and 5% CO2, fluorescence intensities in the assay plates were measured by an Envision (PerkinElmer, Shelton, CT) plate reader using three labels for measuring blue, green and red fluorescence at […] 460, 535 and 590nm respectively.
(In general: qHTS replaces the single test concentration by a dilution series.)
`CC1C2CC(CC2C2CCCC(O)C2)C1(C)C` (stereo not given): the call was inactive.

With `CC1=C(/C=C/C(C)=C\C=C\C(C)=C\C(=O)O)C(C)(C)CCC1`, the compound was called inactive.

As to `COc1ccc(C(=O)c2cccc(O)c2)c(OC)c1`, the compound was classed as inactive.

Take `CO[C@H]1O[C@H](CO)[C@@H](O)[C@H](O)[C@H]1O`: the result was inactive.

For `CCCCCCCCCOC(C)=O`, the call was inactive.

Turning to `O=C(/C=C/c1ccccc1)OCCCc1ccccc1`, the compound was classed as inactive.

In the case of `Cc1oncc1C(=O)Nc1ccc(C(F)(F)F)cc1`, the outcome was inactive.

For `CC1(C)C2=CCCC(C)(C)[C@]23CC[C@H]1C3`, the result was inactive.

As to `Cc1ccc(Nc2nccc(N(C)c3ccc4c(C)n(C)nc4c3)n2)cc1S(N)(=O)=O`, the call was inactive.

Turning to `O=C(CCCCCCC(=O)Nc1ccccc1)NO`, the result was inactive.

Regarding `CC[C@@H]([C@H](C)O)n1ncn(-c2ccc(N3CCN(c4ccc(OC[C@@H]5CO[C@@](Cn6cncn6)(c6ccc(F)cc6F)C5)cc4)CC3)cc2)c1=O`, the result was inactive.

As for `Nc1ccc(C(=O)OCCCOC(=O)c2ccc(N)cc2)cc1`, the result was inactive.

For `CC(C)C(OC(=O)c1ccccc1)C(C)(C)COC(=O)c1ccccc1` (stereo not given), the compound was called inactive.

As for `C=CC(C)(O)CCCC(C)CCCC(C)CCCC(C)C` (stereo not given), the result was inactive.

For the compound `CC(CCO)CCc1ccccc1` (stereo not given), the compound was called inactive.

For the compound `Oc1cc(O)c(Cl)cc1Cl`, the compound was called inactive.

In the case of `OCC1CC=CCC1` (stereo not given), the outcome was inactive.

With `CNC(=S)NC`, the compound was called inactive.

For `CCCOC(=O)c1ccc(N)cc1`, the compound was called inactive.

Consider `CCCCCC=CCC=CCCCCCCCC(=O)OCC`, for which the outcome was inactive.

Regarding `O=Cc1c(Cl)cccc1Cl`, the compound was called inactive.

Turning to `Cc1occc1C(=O)Nc1ccc(C(=O)N2CCC(F)(F)/C(=C\C(=O)N3CCC(N4CCCCC4)CC3)c3ccccc32)cc1`, the compound was classed as inactive.

In the case of `CCC(Cc1ccccc1)(C(=O)c1ccc(N2CCOCC2)cc1)N(C)C` (stereo not given), the result was inactive.

With `CO[C@H]1C=CO[C@@]2(C)Oc3c(C)c(O)c4c(O)c(c5c(c4c3C2=O)=NC2(CCN(CC(C)C)CC2)N=5)NC(=O)/C(C)=C\C=C/[C@H](C)[C@H](O)[C@@H](C)[C@@H](O)[C@@H](C)[C@H](OC(C)=O)[C@@H]1C`, the call was inactive.

With `CC1(C)O[C@@H]2C[C@H]3[C@@H]4CCC5=CC(=O)C=C[C@]5(C)[C@H]4[C@@H](O)C[C@]3(C)[C@]2(C(=O)CO)O1`, the compound was called inactive.

Regarding `CCCCCCOC(=O)C(C)C`, the compound was classed as inactive.

For the compound `Nc1nccs1`, the outcome was inactive.

Consider `C=CC(C)(C)CC(=O)OC`, for which the outcome was inactive.

With `C=CCCCCCCCCCCCCCCCC`, the fluorescence, % of fluorescent control is 0.277% [at 3.72 µM] (inactive).

Take `O=C1NCCN1`: the call was inactive.

On to `COc1ccccc1N=Nc1c(S(=O)(=O)O)cc2cc(S(=O)(=O)O)cc(NC(C)=O)c2c1O`, for which the result was inactive.

On to `C[C@]12CCC(=O)C=C1C=C[C@@H]1[C@@H]2CC[C@@]2(C)[C@H]1CC[C@@]21CCC(=O)O1`, for which the compound was called inactive.

For the compound `CCc1c2c(nc3ccc(OC(=O)N4CCC(N5CCCCC5)CC4)cc13)-c1cc3c(c(=O)n1C2)COC(=O)[C@]3(O)CC`, the compound was classed as inactive.

Consider `N#C[C@@H]1C[C@@H]2C[C@@H]2N1C(=O)[C@@H](N)C12CC3CC(CC(O)(C3)C1)C2`, for which the outcome was inactive.

Consider `CN1C(=O)CC(C)(c2ccccc2)C1=O` (stereo not given), for which the compound was called inactive.

For `CC1CC(O)CC(C)(C)C1` (stereo not given), the result was inactive.

In the case of `CCNC(=O)N1CCN(CCCC(c2ccc(F)cc2)c2ccc(F)cc2)CC1`, the outcome was inactive.

For `COC(=O)[C@@H]1CC2=CC(=O)CC[C@]2(C)[C@@]23O[C@@H]2C[C@@]2(C)[C@@H](CC[C@@]24CCC(=O)O4)[C@H]13`, the result was inactive.

`COCC(O)CO` (stereo not given): the outcome was inactive.

On to `CCOC(=O)c1ccccc1OC`, for which the call was inactive.
